# Reference: ChEMBL document CHEMBL3988442, “University of Dundee, Small-Polar-MMV Screening Library” (2021)
# Hit rate of the full screen: of about 66,000 compounds, about 960 (1.5%) showed an effect of 50% or more. Shown is part of a subset that was picked to be rich in strong results.
# System: Trypanosoma brucei
# Assay: Trypanosoma brucei 72 hour study
# Format: functional, organism-based
# Design: scale not given: in the data most compounds retested in dose-response had high values
smiles,measurement,setting,value
Cc1cc(Oc2ccc(NC(=O)C3CC3)cc2)cc(C2CCNCC2)n1.Cl,Percent Effect,"30.3 µM, […]",99.81%
CC(=O)Nc1ccc(Oc2cc(C)nc(C3CCCNC3)c2)cc1.Cl (stereo not drawn),Percent Effect,"30.3 µM, […]",-25.31%
CC(=O)Nc1ccc(Oc2cc(C)nc(C3CCNCC3)c2)cc1.Cl,Percent Effect,"30.3 µM, […]",0.5571%
CS(=O)(=O)N1CCC(Nc2ccnc3ccc(Cl)cc23)CC1,Percent Effect,"30.3 µM, […]",-667%
NC(=O)CN1CCC(Nc2ccnc3ccc(Cl)cc23)CC1,Percent Effect,"30.3 µM, […]",62.45%
COCC(=O)N1CCC(Nc2ccnc3ccc(Cl)cc23)CC1,Percent Effect,"30.3 µM, […]",-10.12%
O=C1N(Cc2ccc(F)c(F)c2)CCCC1(O)CNCC1CCCCC1 (stereo not drawn),Percent Effect,"30 µM, 30.03 µM",-26.1%
CC(NC(=O)CCC(C)(C)C)C(=O)Nc1ccc(-n2cncn2)cc1 (stereo not drawn),Percent Effect,"30 µM, 30.03 µM",-4.525%
O=C1N(Cc2ccc(F)c(F)c2)CCCC12CCN(C1CCCC1)C2 (stereo not drawn),Percent Effect,"30 µM, 30.03 µM",-86.64%
O=C1N(Cc2ccc(F)c(F)c2)CCCC12CCN(C1CCCCC1)C2 (stereo not drawn),Percent Effect,"30 µM, 30.03 µM",6.711%
O=C1N(Cc2ccc(F)c(F)c2)CCCC12CCN(C1CCSCC1)C2 (stereo not drawn),Percent Effect,"30 µM, 30.03 µM",50.02%
COCCNC(=O)[C@@]12CCO[C@@H]1CCN(Cc1ccc(OC)cc1)C2.O=C(O)C(F)(F)F,Percent Effect,"30 µM, 30.03 µM",7.509%
CS(=O)(=O)c1ccc(CN2C[C@H]3CC[C@@H]2CN(c2ncccn2)C3)cc1,Percent Effect,"30 µM, 30.03 µM",-59.99%
Cc1ccc(C#N)c(N2CCC(c3nccn3CCN(C)C)CC2)n1,Percent Effect,"30 µM, 30.03 µM",57.26%
Cc1ccc(C#N)c(N2CCC(c3nccn3Cc3cscn3)CC2)n1,Percent Effect,"30 µM, 30.03 µM",31.21%
CN(C)CCn1ccnc1C1CCN(c2cc(N)nc(N)n2)CC1,Percent Effect,"30 µM, 30.03 µM",1.166%
O=C1C[C@H]2CC[C@@H](CN1)N2C(=O)CCc1ccc2c(c1)OCO2,Percent Effect,"30.3 µM, […]",6.652%
Cc1ccc(C2=CCN(C(=O)C3CCN(C)C(=O)C3)CC2)cc1 (stereo not drawn),Percent Effect,"30.3 µM, […]",-12.11%
COc1ccc(C2=CCN(C(=O)C3CCC3)CC2)cc1,Percent Effect,"30.3 µM, […]",-20.1%
COc1ccc(C2=CCN(C(=O)C3CCN(C)C(=O)C3)CC2)cc1 (stereo not drawn),Percent Effect,"30 µM, 30.03 µM",57.6%
CC(C)OCCCN(Cc1ccncc1)Cc1cccc(F)c1.Cl,Percent Effect,"30.3 µM, […]",-29.62%
Cc1ccccc1C1(C(=O)NCCN2CCC(C)CC2)CCOCC1,Percent Effect,"30.3 µM, […]",1.423%
COc1ccccc1C1(CNc2snc(Cl)c2C#N)CCOCC1,Percent Effect,"30.3 µM, […]",0.1302%
N#Cc1c(Cl)nsc1NCC1(c2ccccc2)CCC1,Percent Effect,"30.3 µM, […]",100.1%
COc1ccccc1C1(CNc2snc(Cl)c2C#N)CCCC1,Percent Effect,"30.3 µM, […]",35.81%
Cc1cccc(N2CCc3ncc(CNc4ccccn4)n3CC2)n1.O=C(O)C(F)(F)F.O=C(O)C(F)(F)F,Percent Effect,"30.3 µM, […]",-45.99%
Cl.NCC(=O)N1CCCC1c1nccnc1Nc1ncccn1 (stereo not drawn),Percent Effect,"30.3 µM, […]",-17.2%
C=C(C)CN1CCN(Cc2cnc(-c3ccc(OC)cc3)nc2)CC1.O=C(O)CC(O)(CC(=O)O)C(=O)O,Percent Effect,"30.3 µM, […]",2.32%
Cc1ccc(N[C@@H]2CN(Cc3cc(C)on3)C[C@@H]3CCCO[C@@H]32)nn1.O=C(O)C(F)(F)F.O=C(O)C(F)(F)F,Percent Effect,"30.3 µM, […]",-34.05%
Cc1noc(C)c1CNc1c(N2CCCC2)cccc1N1CCCC1,Percent Effect,"30.3 µM, […]",99.93%
Cc1noc(CNc2c(N3CCCC3)cccc2N2CCCC2)n1,Percent Effect,"30.3 µM, […]",-1.503%
COc1ccccc1N1CCC(NCc2c(C)noc2C)C1 (stereo not drawn),Percent Effect,"30 µM, 30.03 µM",-20.42%
O=C(NCc1ccco1)[C@@H]1CCO[C@@H]2CCN(C3CCOCC3)C[C@H]21.O=C(O)C(F)(F)F,Percent Effect,"30 µM, 30.03 µM",-32.7%
CC(=O)N1[C@H](CN(C)C)C[C@@H]2CN(C(=O)c3ccno3)CC[C@@H]21.O=C(O)C(F)(F)F,Percent Effect,"30.3 µM, […]",5.246%
Cc1nc(C)n(CC2CN(Cc3ccccc3C#N)CCO2)n1 (stereo not drawn),Percent Effect,"30.3 µM, […]",19.46%
Cc1nc(C)n(CC2CN(Cc3ccccc3OC(C)C)CCO2)n1 (stereo not drawn),Percent Effect,"30.3 µM, […]",101%
Cc1nc(C)n(CC2CN(Cc3cccc4ccccc34)CCO2)n1 (stereo not drawn),Percent Effect,"30.3 µM, […]",20.23%
Cn1cc(CN2CCC[C@]3(C[C@@H](Oc4ncccc4F)CO3)C2)cn1.O=C(O)C(F)(F)F.O=C(O)C(F)(F)F,Percent Effect,"30.3 µM, […]",0.8954%
CNC(=O)[C@H]1C[C@@H]2CN(Cc3ccccc3)C[C@H]1O2.O=C(O)C(F)(F)F,Percent Effect,"30.3 µM, […]",0.1079%
CN1CCN(c2ncccn2)CC(C(=O)N(C)C)C1 (stereo not drawn),Percent Effect,"30.3 µM, […]",-26.5%
CN(C)Cc1nc2c(o1)CN(S(=O)(=O)c1cccs1)C2.O=C(O)C(F)(F)F,Percent Effect,"30.3 µM, […]",5.819%
CC(C)c1nc(CN2CCc3onc(-c4cccc(F)c4)c3C2)no1,Percent Effect,"30 µM, 30.03 µM",51.01%
CC(C(=O)N(C)C)N1CCc2onc(-c3cccc(F)c3)c2C1 (stereo not drawn),Percent Effect,"30 µM, 30.03 µM",-18.33%
CC(C)(C)c1nc(CN2CCc3onc(-c4cccc(F)c4)c3C2)no1,Percent Effect,"30 µM, 30.03 µM",51.86%
CC(C)Cc1nc(CN2CCc3onc(-c4cccc(F)c4)c3C2)no1,Percent Effect,"30 µM, 30.03 µM",18.46%
Fc1cccc(-c2noc3c2CN(Cc2cncn2C2CC2)CC3)c1,Percent Effect,"30 µM, 30.03 µM",24.68%
Cn1ncc(CN2CCc3onc(-c4cccc(F)c4)c3C2)c1C1CC1,Percent Effect,"30 µM, 30.03 µM",32.05%
Cn1cc(CNC2CC3(CCN(S(C)(=O)=O)CC3)c3ccccc32)cn1.O=C(O)C(F)(F)F (stereo not drawn),Percent Effect,"30.3 µM, […]",-14.03%
CC(C)c1nnc(N2C[C@@H]3CC[C@H](C2)N(CC2CCC2)C3)s1,Percent Effect,"30 µM, 30.03 µM",-2.589%
CN(C)Cc1cnc(C2CCN(C(=O)c3ccccc3F)C2)[nH]1.Cl (stereo not drawn),Percent Effect,"30.3 µM, […]",3.217%
O=C(Cn1ccc2sccc2c1=O)NCCCc1ccccc1,Percent Effect,"30 µM, 30.03 µM",-11.95%
Cn1cccc1C(=O)N1CCC2(CC1)CC(N1CCOCC1)C2.O=C(O)C(F)(F)F,Percent Effect,"30.3 µM, […]",-54.57%
CCNC(=O)NC1CCC(Oc2ccccc2C#N)CC1 (stereo not drawn),Percent Effect,"30 µM, 30.03 µM",74.2%
CN(C)C1(C(=O)NC2CCC(Oc3ccccc3C#N)CC2)CCC1 (stereo not drawn),Percent Effect,"30 µM, 30.03 µM",-17.82%
CN(C)CCN(C)C(=O)NC1CCC(Oc2ccccc2C#N)CC1 (stereo not drawn),Percent Effect,"30 µM, 30.03 µM",7.047%
CCOCc1ccc(CNc2cncc(-n3cccn3)n2)cc1,Percent Effect,10 µM,-32.35%
CC(NC(=O)C(C)(C)C)c1cc(O)nc(-c2cccnc2)n1 (stereo not drawn),Percent Effect,"30.3 µM, […]",-7.147%
CC(=O)N1CCCN(C(=O)c2csc(-c3ccc(C)cc3C)n2)CC1,Percent Effect,"30 µM, 30.03 µM",20.93%
CC(=O)N1CCN(C(=O)c2csc(-c3ccc(C)cc3C)n2)CC1,Percent Effect,10 µM,-21.97%
CC(=O)NCC1CCN(C(=O)c2csc(-c3ccc(C)cc3C)n2)CC1,Percent Effect,"30 µM, 30.03 µM",56.57%
CN(C)C1CCC2(CCN(Cc3nccn3C)CC2)c2ccccc21.O=C(O)C(F)(F)F.O=C(O)C(F)(F)F (stereo not drawn),Percent Effect,"30.3 µM, […]",-42.21%
CNCC(=O)N1CC(c2cc(Nc3ncccn3)nc(C)n2)C1.Cl,Percent Effect,"30 µM, 30.03 µM",-14.51%
Cn1cnnc1C1CCCN(C(=O)c2cc(-c3ccccc3)on2)C1 (stereo not drawn),Percent Effect,"30 µM, 30.03 µM",-25.06%
CCN(CC)CCCNCc1cc2cc(C)ccc2[nH]c1=O,Percent Effect,"30.3 µM, […]",-2.792%
CCN(CC)CCCNCc1cc2cc(C)cc(C)c2[nH]c1=O,Percent Effect,"30.3 µM, […]",66.62%
CCN(CC)CCCNCc1cc2cccc(C)c2[nH]c1=O,Percent Effect,"30.3 µM, […]",-3.275%
Cc1cc(C(=O)NCCN2CCCCC2C)nn1C(C)(C)C (stereo not drawn),Percent Effect,"30 µM, 30.03 µM",-37.93%
Cl.O=C(Nc1cccc(CNCc2ccsc2)c1)C1CC1,Percent Effect,10 µM,-60.42%
COCc1cc(NCCCSc2nnc(C)s2)ncn1,Percent Effect,"30 µM, 30.03 µM",0.4948%
CNC(=O)CC1CC2(CCN(CC3CC3)CC2)Oc2ccccc21.O=C(O)C(F)(F)F (stereo not drawn),Percent Effect,"30.3 µM, […]",-8.019%
CO[C@H]1CNC[C@@H]1NC(=O)CCc1nc(-c2ccccc2)no1,Percent Effect,"30.3 µM, […]",14.68%
O=C(CCc1nc(-c2ccccc2)no1)N[C@H]1COC[C@@H]1N1CCCC1,Percent Effect,"30.3 µM, […]",62.68%
CCO[C@H]1COC[C@@H]1NC(=O)CCc1nc(-c2ccccc2)no1,Percent Effect,"30.3 µM, […]",-3.299%
COCCN1C(=O)[C@H]2CC[C@@H]1CN(S(=O)(=O)c1ccc(OC)cc1)C2,Percent Effect,"30.3 µM, […]",-80.52%
Cc1cc(NCCS(C)(=O)=O)nc2cc3c(cc12)CCC3,Percent Effect,"30 µM, 30.03 µM",3.514%
Cc1cc(NCCNS(C)(=O)=O)nc2cc3c(cc12)CCC3,Percent Effect,"30 µM, 30.03 µM",12.23%
COc1cc2nc(NCCNS(C)(=O)=O)cc(C)c2cc1OC,Percent Effect,"30 µM, 30.03 µM",21.73%
COc1cc2nc(NCCN3CCNC3=O)cc(C)c2cc1OC,Percent Effect,"30 µM, 30.03 µM",57.38%
COc1cc(OC)c2nc(NCCN3CCNC3=O)cc(C)c2c1,Percent Effect,"30 µM, 30.03 µM",22.56%
Cc1cc(NCCN2CCNC2=O)nc2cc3c(cc12)CCC3,Percent Effect,"30 µM, 30.03 µM",101.3%
Cc1cc(C(=O)N2CCn3cc(CN4CCOCC4)nc3C2)no1.O=C(O)C(F)(F)F,Percent Effect,"30.3 µM, […]",-304.6%
CN1CC(=O)N(c2ccsc2)CC12CCN(C(=O)CC1CCCC1)C2.O=C(O)C(F)(F)F (stereo not drawn),Percent Effect,"30 µM, 30.03 µM",8.203%
O=C(C[C@@H]1COC[C@H]2CN(C3CCCC3)C[C@@H]12)NCc1cccnc1.O=C(O)C(F)(F)F.O=C(O)C(F)(F)F,Percent Effect,"30.3 µM, […]",5.505%
Cc1noc(CN2CCC(Cc3ccc(F)cc3)CC2)n1,Percent Effect,"30.3 µM, […]",-2.984%
CN(C)C(=O)N1C[C@@H]2CC[C@H](C1)N(Cc1nnc(C3CC3)o1)C2,Percent Effect,"30 µM, 30.03 µM",-29.28%
CCNCCOc1ccc(-c2cc(N)nc3[nH]ccc23)cc1,Percent Effect,"30.3 µM, […]",21.45%
Cc1cnccc1-c1cc(NCCO)nc2[nH]ccc12,Percent Effect,"30 µM, 30.03 µM",-32%
CNc1cc(-c2ccc(COCCN)cc2)c2cc[nH]c2n1,Percent Effect,"30 µM, 30.03 µM",-16.28%
CCCNCc1ccc(-c2cc(N)nc3[nH]ccc23)cc1,Percent Effect,"30.3 µM, […]",58.31%
CCCNCc1ccc(-c2ccnc3[nH]ccc23)cc1,Percent Effect,"30.3 µM, […]",63.66%
Nc1cc(-c2cc(O)cc(C(=O)O)c2)c2cc[nH]c2n1,Percent Effect,"30 µM, 30.03 µM",-9.984%
CC(C)N1CCC(c2nc3ccc(-c4ccnn4C)cn3n2)CC1.O=C(O)C(F)(F)F,Percent Effect,"30.3 µM, […]",-11.51%
O=C(CC1CCCC1)N1CCC2(CCN2Cc2ccc(F)cc2)C1.O=C(O)C(F)(F)F (stereo not drawn),Percent Effect,"30.3 µM, […]",-0.9298%
